Laboratory results from PubChem BioAssay.
The source made the active and inactive calls.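 Rule for the calls, unless noted: active = fluorescence slope higher than the sample average by over 3 SD (cut at about -0.22 in these data, passing the limit was not always enough); inactive = the rest.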

Legend:
[1] = inhibitors of TNFa-induced NFkB p65 translocation, primary screen, imaging, HUVEC, MLSMR starter and 10KST1 sets (AID 438;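 active = inhibition above 20% together with a positive visual image hit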;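 note: compound added about 3h40 before a 20 min TNFalpha stimulation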;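 for inhibition: signal is the nuclear over cytoplasmic p65 intensity ratio per well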); details: HUVEC TNFa-induced p65 nuclear translocation; cell count: measured here: nuclei count (cytotoxicity indicator), at 2.08 µM; inhibition: at 2 µM, stronger effect = higher value, 0% TNFa-plus-vehicle, 100% no-TNFa wells
[2] = inhibitors of mutant huntingtin aggregation, primary screen, imaging, exon1htt(103Q)mCFP cells, high-content imaging (AID 483;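 active = visual image review flags a hit and inhibition of aggregation exceeds 20%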;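 note: compound exposure lasted 3 days before fixation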;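 for nuclei count: percent of the per-plate median nuclei count of sample wells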); details: exon1htt(103Q)mCFP cell line, aggregate imaging, at 2 µM; inhibition of aggregation: stronger effect = higher value; nuclei count: measured here: cell count, toxicity
[3] = inhibitors of E-selectin induction by TNFa, primary screen, imaging, HUVEC, immunofluorescence, MLSMR starter and 10KST1 sets (AID 487;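 active = visually confirmed hit in the image check and inhibition above 20%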;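 for inhibition: signal is fraction of cell area covered by stained E-selectin grains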;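 for nuclei count: 100% = median nuclei count of all wells on the same plate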); details: HUVEC TNFalpha-induced E-selectin immunofluorescence imaging, at 2 µM; inhibition: stronger effect = higher value; nuclei count: measured here: cell number, toxicity
[4] = target: Voltage-gated potassium channel subunit beta-2 (Rattus norvegicus) (UniProt P62483); assay: KvBeta enzyme negative modulators, primary screen, biochemical, NADPH fluorescence (AID 622); details: recombinant KvBeta, 4-cyanobenzaldehyde reduction, at 10 µM, stronger effect = higher value;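 note: slope of raw intensity against log time taken from 70 to 1610 s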
Chain of Voltage-gated potassium channel subunit beta-2 (Rattus norvegicus) (P62483 whole entry, looked up): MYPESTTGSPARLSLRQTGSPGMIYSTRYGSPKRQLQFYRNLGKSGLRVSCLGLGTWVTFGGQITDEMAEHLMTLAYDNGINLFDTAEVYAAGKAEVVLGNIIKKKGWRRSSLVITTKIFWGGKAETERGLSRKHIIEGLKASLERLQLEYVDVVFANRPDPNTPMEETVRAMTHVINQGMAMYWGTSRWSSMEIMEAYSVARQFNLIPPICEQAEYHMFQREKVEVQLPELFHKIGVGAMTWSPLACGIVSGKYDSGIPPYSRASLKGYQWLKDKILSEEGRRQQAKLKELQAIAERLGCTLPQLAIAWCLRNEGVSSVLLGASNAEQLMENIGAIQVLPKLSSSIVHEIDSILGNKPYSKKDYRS

[5] = target: Voltage-gated potassium channel subunit beta-2 (Rattus norvegicus) (UniProt P62483); assay: KvBeta positive modulators, primary screen, biochemical, NADPH fluorescence (AID 623;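 active = NADPH fluorescence slope more negative than the mean of all samples by about 3 SD, 99.7% confidence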;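 note: fluorescence intensity change per second fitted from 20 to 320 s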); details: Recombinant KvBeta, NADPH fluorescence decrease slope, 10 min; at 10 µM; stronger effect = lower value
[6] = target: Alpha-2C adrenergic receptor (Homo sapiens) (UniProt P18825); assay: modulators of alpha2C/GIRK thallium flux, primary screen, cell-based, HEK293 alpha2C/GIRK1/2 (AID 624;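 active = fluorescence slope after compound addition differing from the mean of all screened samples at 99.7% confidence, in either direction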;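 note: slope of fluorescence ratio to pre-addition baseline per second over 15 to 24 s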); details: thallium flux BTC fluorescence, at 10 µM, actives lie on both sides
Chain of Alpha-2C adrenergic receptor (Homo sapiens) (P18825 whole entry, looked up): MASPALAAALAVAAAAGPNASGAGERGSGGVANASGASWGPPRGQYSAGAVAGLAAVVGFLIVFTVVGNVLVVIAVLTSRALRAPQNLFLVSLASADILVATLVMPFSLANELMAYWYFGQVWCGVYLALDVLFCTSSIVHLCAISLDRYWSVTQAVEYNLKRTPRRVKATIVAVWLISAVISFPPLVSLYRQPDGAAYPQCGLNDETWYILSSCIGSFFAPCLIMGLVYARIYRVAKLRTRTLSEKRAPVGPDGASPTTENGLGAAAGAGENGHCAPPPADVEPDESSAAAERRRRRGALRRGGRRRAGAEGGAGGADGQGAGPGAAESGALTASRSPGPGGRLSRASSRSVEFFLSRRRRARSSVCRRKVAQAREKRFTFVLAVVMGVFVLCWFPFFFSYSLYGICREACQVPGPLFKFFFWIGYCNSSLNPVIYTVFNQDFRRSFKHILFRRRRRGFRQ

[7] = inhibitors of Sendai virus-induced IRF3 signaling, primary screen, TLR/RLR signaling modifier project, cell-based, Sendai virus stimulus, luciferase, 10K MLSCN set (AID 602276;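 active = inhibition at or above 50% at 10 µM; inactive = inhibition below 50%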;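 note: firefly luciferase from ISG56 promoter only with Renilla not read in this screen; 0% = Sendai virus plus DMSO and 100% = medium plus DMSO without virus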); details: HEK293 RL24 IRF3 luciferase reporter, at 10 µM, stronger effect = higher value
[8] = inhibitors of poly I:C-induced TLR3 signaling, primary screen, cell-based, poly I:C stimulus, luciferase, 10K MLSCN set (AID 602277;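 active = inhibition of the reporter signal at or above 50%; inactive = inhibition below 50%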); details: HEK293-TLR3 RL24 IRF3 luciferase reporter, at 10 µM, stronger effect = higher value

Q: For `Cc1ccccc1CN1CCN(C(=O)c2cccc(F)c2)CC1`, which cell count [1] is on record?
A: 284

Q: And the inhibition [1]?
A: -13% (inactive)

Q: What about the inhibition of aggregation [2] of the same molecule?
A: 14.5% (inactive)

Q: What about the nuclei count [2] of the same molecule?
A: 91.7%

Q: And the inhibition [3]?
A: 2.5% (inactive)

Q: What about the nuclei count [3] of the same molecule?
A: 119%

Q: What about the fluorescence slope [4] of the same molecule?
A: -0.411 (inactive)

Q: What about the NADPH fluorescence slope [5] of the same molecule?
A: -1.4e-05 (inactive)

Q: And the slope [6]?
A: 0.00429 (inactive)

Q: What about the inhibition [7] of the same molecule?
A: 7.31% (inactive)

Q: And the inhibition [8]?
A: 12% (inactive)

Q: Which results are given for `COc1ccccc1C(=O)Nc1nc2ccc(S(C)(=O)=O)cc2s1`?
A: cell count [1]: 417; inhibition [1]: -6.5% (inactive); inhibition of aggregation [2]: -0.8% (inactive); nuclei count [2]: 115%; inhibition [3]: -32.3% (inactive); nuclei count [3]: 132%; fluorescence slope [4]: -0.241 (inactive); NADPH fluorescence slope [5]: -6.6e-06 (inactive); slope [6]: 0.00752 (inactive); inhibition [7]: -2.51% (inactive); inhibition [8]: -33.9% (inactive)

Q: With `COC(=O)C1=CN(C)C=C(C(=O)OC)C1c1ccc(O)c(OC)c1` as the molecule, how does the cell count [1] read?
A: 281

Q: And the inhibition [1]?
A: 18.4% (inactive)

Q: And the inhibition of aggregation [2]?
A: -27.8% (inactive)

Q: What about the nuclei count [2] of the same molecule?
A: 23.5%

Q: And the inhibition [3]?
A: 7.6% (inactive)

Q: And the nuclei count [3]?
A: 103%

Q: What about the fluorescence slope [4] of the same molecule?
A: -0.39 (inactive)

Q: What about the NADPH fluorescence slope [5] of the same molecule?
A: -4.6e-05 (inactive)

Q: And the slope [6]?
A: 0.00249 (inactive)

Q: What about the inhibition [7] of the same molecule?
A: 11.2% (inactive)

Q: And the inhibition [8]?
A: 23.8% (inactive)

Q: For `CN(C(=O)C1CCOC1)c1nnc(-c2cccnc2)s1` (stereo not given), which cell count [1] is on record?
A: 745

Q: And the inhibition [1]?
A: -12.4% (inactive)

Q: And the inhibition of aggregation [2]?
A: 15.3% (inactive)

Q: What about the nuclei count [2] of the same molecule?
A: 67.6%

Q: What about the inhibition [3] of the same molecule?
A: -41.7% (inactive)

Q: What about the nuclei count [3] of the same molecule?
A: 116%

Q: What about the fluorescence slope [4] of the same molecule?
A: -0.502 (inactive)

Q: And the NADPH fluorescence slope [5]?
A: -1.1e-05 (inactive)

Q: And the slope [6]?
A: 0.0059 (inactive)

Q: And the inhibition [7]?
A: -22% (inactive)

Q: What about the inhibition [8] of the same molecule?
A: -24.2% (inactive)

Q: Which results are given for `O=C(O)CSC1CC(=O)N(c2ccc(Cl)c(Cl)c2)C1=O` (stereo not given)?
A: cell count [1]: 754; inhibition [1]: -2.8% (inactive); inhibition of aggregation [2]: 11.7% (inactive); nuclei count [2]: 88.4%; inhibition [3]: 4.8% (inactive); nuclei count [3]: 114%; fluorescence slope [4]: -0.304 (inactive); NADPH fluorescence slope [5]: -5.1e-05 (inactive); slope [6]: 0.00566 (inactive); inhibition [7]: 3.92% (inactive); inhibition [8]: 8.23% (inactive)

Q: For `COc1cccc(NC(=O)c2nnn(Cc3ccc(Br)cc3F)c2N)c1`, which cell count [1] is on record?
A: 674

Q: And the inhibition [1]?
A: -2.8% (inactive)

Q: And the inhibition of aggregation [2]?
A: 28.1% (inactive)

Q: What about the nuclei count [2] of the same molecule?
A: 109%

Q: What about the inhibition [3] of the same molecule?
A: -61.5% (inactive)

Q: What about the nuclei count [3] of the same molecule?
A: 108%

Q: And the fluorescence slope [4]?
A: -0.484 (inactive)

Q: What about the NADPH fluorescence slope [5] of the same molecule?
A: -4e-05 (inactive)

Q: And the slope [6]?
A: 0.00669 (inactive)

Q: And the inhibition [7]?
A: 16.4% (inactive)

Q: And the inhibition [8]?
A: 9.8% (inactive)

Q: Which cell count [1] does the source give for `Cc1c(NC(=O)C(C)Oc2ncnc3ccccc23)c(=O)n(-c2ccccc2)n1C` (stereo not given) here?
A: 547

Q: And the inhibition [1]?
A: -1.7% (inactive)

Q: And the inhibition of aggregation [2]?
A: -8.5% (inactive)

Q: What about the nuclei count [2] of the same molecule?
A: 78%

Q: What about the inhibition [3] of the same molecule?
A: -5.8% (inactive)

Q: And the nuclei count [3]?
A: 111%

Q: What about the fluorescence slope [4] of the same molecule?
A: -0.506 (inactive)

Q: What about the NADPH fluorescence slope [5] of the same molecule?
A: -5e-05 (inactive)

Q: What about the slope [6] of the same molecule?
A: 0.00757 (inactive)

Q: And the inhibition [7]?
A: -7.59% (inactive)

Q: What about the inhibition [8] of the same molecule?
A: 19.3% (inactive)

Q: With `COc1ccc(S(=O)(=O)Nc2ccc(S(=O)(=O)N3CCCCC3)cc2)cc1OC` as the molecule, how does the cell count [1] read?
A: 444

Q: And the inhibition [1]?
A: -4.8% (inactive)

Q: And the inhibition of aggregation [2]?
A: -3.5% (inactive)

Q: What about the nuclei count [2] of the same molecule?
A: 110%

Q: And the inhibition [3]?
A: -34.6% (inactive)

Q: What about the nuclei count [3] of the same molecule?
A: 99.1%

Q: What about the fluorescence slope [4] of the same molecule?
A: -0.459 (inactive)

Q: And the NADPH fluorescence slope [5]?
A: -4.3e-05 (inactive)

Q: What about the slope [6] of the same molecule?
A: 0.00325 (inactive)

Q: What about the inhibition [7] of the same molecule?
A: 5.56% (inactive)

Q: And the inhibition [8]?
A: 29.1% (inactive)

Q: What does the source list for `O=C(Cn1ncc2c1-c1ccccc1OC2)Nc1ccc(Cl)cn1`?
A: cell count [1]: 462; inhibition [1]: -2.9% (inactive); inhibition of aggregation [2]: -7.1% (inactive); nuclei count [2]: 114%; inhibition [3]: -55% (inactive); nuclei count [3]: 116%; fluorescence slope [4]: -0.573 (inactive); NADPH fluorescence slope [5]: -3.2e-05 (inactive); slope [6]: 0.00703 (inactive); inhibition [7]: 9.19% (inactive); inhibition [8]: 29.8% (inactive)

Q: Which results are given for `O=C(Nc1ccc2c(c1)C(=O)N(C1CCCCC1)C2=O)C1CCCO1` (stereo not given)?
A: cell count [1]: 269; inhibition [1]: -11.7% (inactive); inhibition of aggregation [2]: 9% (inactive); nuclei count [2]: 71.5%; inhibition [3]: 47.7% (inactive); nuclei count [3]: 43.2%; fluorescence slope [4]: -0.0454 (active); NADPH fluorescence slope [5]: 6.1e-06 (inactive); slope [6]: 0.00452 (inactive); inhibition [7]: -7.34% (inactive); inhibition [8]: -20.5% (inactive)
